According to PubChem BioAssay AID1159580 (chemical genetic matrix, 2015):
Several values for one entry are separate records, joined by “and”; a condition that tells them apart may be missing. Identical values can stand only once. Hit rate of the full screen: of about 5,500 compounds, about 2,000 (36%) were called active. About 18% were inconclusive and are not listed. Rule as the data show it: active = normalized growth mostly below about 0.91 (no sharp cut-off); inconclusive = no clear call, values can overlap the other calls; inactive = mostly above about 0.92. The list shows a part of the results.

Test: chemical genetic growth profiling, strain panel (AID 1159580);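 also: tested at 20 µM; growth read once vehicle control cultures reached saturation at 30 °C; 1 = growth at the plate median or of vehicle wells; lower values mean less growth of the strain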
Conditions: S. cerevisiae deletion strains, growth OD

Measured: normalized growth

NC(C(=O)O)C(O)C(=O)O (stereo not drawn)
inactive: locus YAL013W, strain DEP1, active compounds read low 1.04 | locus YAL021C, strain ccr4, active compounds read low 0.941 | locus YAL026C, strain drs2, active compounds read low 0.998 | locus YAL030W, strain snc1, active compounds read low 0.98 | locus YBL061C, strain skt5, active compounds read low 0.996 | locus YBR009C, strain hhf1, active compounds read low 0.955 | locus YBR021W, strain FUR4, active compounds read low 0.993 | locus YBR023C, strain chs3, active compounds read low 0.994 | locus YBR171W, strain sec66, active compounds read low 0.997 | locus YBR229C, strain ROT2, active compounds read low 1.01 | locus YBR231C, strain swc5, active compounds read low 1.03 | locus YBR279W, strain paf1, active compounds read low 0.993 | locus YCL011C, strain gbp2, active compounds read low 0.98 | locus YCL016C, strain dcc1, active compounds read low 0.978 | locus YCL029C, strain bik1, active compounds read low 1.03 | locus YCL061C, strain MRC1, active compounds read low 1 | locus YCL069W, strain vba3, active compounds read low 0.991 | locus YCR088W, strain abp1, active compounds read low 1 | locus YDL005C, strain med2, active compounds read low 0.982 | locus YDL035C, strain GPR1, active compounds read low 1.02 | locus YDL040C, strain nat1, active compounds read low 0.996 | locus YDL074C, strain BRE1, active compounds read low 1.02 | locus YDL101C, strain DUN1, active compounds read low 1.02 | locus YDL134C, strain PPH21, active compounds read low 1.01 | locus YDL185W, strain tfp1, active compounds read low 1.02 | locus YDL192W, strain arf1, active compounds read low 1.02 | locus YDR001C, strain nth1, active compounds read low 0.97 | locus YDR069C, strain doa4, active compounds read low 0.969 | locus YDR101C, strain arx1, active compounds read low 1.04 | locus YDR137W, strain rgp1, active compounds read low 0.982 | locus YDR159W, strain sac3, active compounds read low 1.05 | locus YDR162C, strain NBP2, active compounds read low 1.04 | locus YDR195W, strain ref2 0.973 | locus YDR297W, strain sur2, active compounds read low 0.994 | locus YDR318W, strain mcm21, active compounds read low 1.01 | locus YDR334W, strain swr1, active compounds read low 0.983 | locus YDR335W, strain msn5, active compounds read low 0.986 | locus YDR388W, active compounds read low 1.02 | locus YDR392W, strain spt3, active compounds read low 0.91 | locus YDR502C, strain sam2, active compounds read low 1.03 | locus YEL003W, strain gim4, active compounds read low 0.999 | locus YEL037C, strain rad23, active compounds read low 0.983 | locus YEL061C, strain CIN8 (second series), active compounds read low 0.99 | locus YEL061C, strain CIN8, active compounds read low 1.01 | locus YER015W, strain faa2, active compounds read low 0.997 | locus YER016W, strain bim1, active compounds read low 0.991 | locus YER110C, active compounds read low 1.03 | locus YER111C, strain swi4, active compounds read low 0.994 | locus YER155C, strain BEM2 (second series), active compounds read low 1.03 | locus YER155C, strain BEM2, active compounds read low 0.983 | locus YER167W, strain BCK2, active compounds read low 1.01 | locus YFR010W, strain ubp6, active compounds read low 0.986 | locus YGL078C, strain dbp3, active compounds read low 1.02 | locus YGL086W, strain mad1, active compounds read low 1 | locus YGL167C, strain pmr1, active compounds read low 0.969 | locus YGL173C, strain kem1, active compounds read low 0.999 | locus YGL227W, strain vid30, active compounds read low 0.997 | locus YGL240W, strain doc1, active compounds read low 1 | locus YGL248W, strain PDE1, active compounds read low 1.02 | locus YGL253W, strain hxk2, active compounds read low 1.02 | locus YGR078C, strain PAC10, active compounds read low 1.02 | locus YGR135W, strain pre9, active compounds read low 1.01 | locus YGR252W, strain gcn5, active compounds read low 0.999 | locus YHR013C, strain ard1, active compounds read low 0.969 | locus YHR027C, strain rpn1, active compounds read low 0.991 | locus YHR030C, strain SLT2, active compounds read low 1 and 1.03 | locus YHR079C, strain IRE1 (second series), active compounds read low 1.02 | locus YHR079C, strain IRE1, active compounds read low 1.03 | locus YHR094C, strain hxt1, active compounds read low 1.02 | locus YHR129C, strain ARP1, active compounds read low 1.01 | locus YHR142W, strain chs7, active compounds read low 0.983 | locus YHR200W, strain rpn10, active compounds read low 1.02 | locus YIL066C, strain RNR3, active compounds read low 1.02 | locus YIL073C, strain SPO22, active compounds read low 1.09 | locus YIL125W, strain kgd1, active compounds read low 1.01 | locus YIR030C, strain dcg1, active compounds read low 1.02 | locus YJL092W, strain hpr5, active compounds read low 0.986 | locus YJL095W, strain BCK1 (second series), active compounds read low 0.993 | locus YJL095W, strain BCK1, active compounds read low 1.03 and 1.06 | locus YJL115W, strain asf1, active compounds read low 0.965 | locus YJL129C, strain trk1, active compounds read low 1.02 | locus YJL134W, strain LCB3, active compounds read low 1.01 | locus YJL154C, strain vps35, active compounds read low 0.987 | locus YJL164C, strain tpk1, active compounds read low 0.96 | locus YJL166W, strain qcr8, active compounds read low 0.988 | locus YJL168C, strain set2, active compounds read low 1.01 | locus YJL187C, strain SWE1 (second series), active compounds read low 1.03 | locus YJR043C, strain POL32, active compounds read low 1.02
